Results filed as inconclusive are left out. Unmarked numbers belong to inactive results. The call rests on the fitted dose curve; in most records, active means well fitted activation curve with a large enough effect in the repeat runs; inconclusive means weak or mixed curves; inactive means flat fitted curve, though single readings scatter.
On the % scale 0 is the no-effect control and ±100 the full control effect.

This assay can be described thus: A CellTox Green Cytotoxicity Assay to monitor cytotoxicity in HEK293 cells - 24 hour (AID 1224875). Further: nearly all actives have a fitted effect of over 45% in size. The note with it: CellTox Green fluorescence; series mostly up to 76.8 µM; activity change: at the top concentration. An excerpt:
National Center for Advancing Translational Sciences [NCATS]
NIH Chemical Genomics Center [NCGC]
U.S. Environmental Protection Agency [EPA]
National Institutes of Environmental Health Sciences [NIEHS]
National Toxicology Program [NTP]
Cell-based models are critical for drug discovery. Determining the natural cytotoxic effects resulting from test compounds is an essential research activity. A CellTox Green Cytotoxicity Assay to monitor cytotoxicity in real time of continues cell culture during 40 hours of the compound treatment was used to screen Tox21 10K library compounds in Hek293 cells. CellTox Green Cytotoxicity Assay is a nonlytic, homogeneous, biofluorescent method to measure cytotoxicity in cell culture after experimental manipulation. The assay system uses a proprietary asymmetric cyanine dye that is excluded from viable cells but preferentially stains the dead cell's DNA. […] Viable cells produce no appreciable increases in fluorescence. Therefore, the fluorescence signal produced by the binding interaction with dead cell DNA is proportional to cytotoxicity.
The mixture of Hek293 cell suspension and reagents were dispensed at 600cells/6 ul/well in 1536-well tissue culture treated black solid bottom plates using a Multidrop dispenser. After the assay plates were incubated at a 37 C/5% CO2 incubator for 5 hours, 23 nL of compounds dissolved in DMSO, positive and negative controls was transferred to the assay plate by a pintool work station. The plates were incubated at 37 C for 40 hours. The fluorescence intensity were measured at 0h, 8h, 16h, 24h, 32h and 40h time points using ViewLux plate reader during compound treatment.
For the compound `CCCC(C)CO` (stereo not given), the “activity change” value was -7.23%.
In the case of `CC1=CCC2C(C1)C2(C)C` (stereo not given), the “activity change” value is 12.6%.
Consider `CC(C)(O)C(=O)c1ccc(OCCO)cc1`, for which the “activity change” value is -3.78%.
Turning to `COc1cc(CCC(C)=O)ccc1O`, the “activity change” value is -0.169%.
As for `O=[N+]([O-])c1ccc(CCO)cc1`, the “activity change” value is -2.25%.
With `Cc1c(C)n(CCN(C)C)c2ccc(C(=O)OCCN(C)C)cc12` the figure was -2.56% [at 35.3 µM, active compounds read high]; with `CC1(C)OC(=O)Nc2ccc(Br)cc21`, -14.1% [at 35.3 µM, active compounds read high]; with `CN(C)N=Nc1ccccc1`, -10.5%.
The figure for `Cc1c(F)cc2c(=O)c(C(=O)O)cn3c2c1CCC3C` (stereo not given) is 0.35% [at 35.3 µM, active compounds read high]; for `N[C@@H](CS)C(=O)O` it is -1.53%; for `N#CC1(O)CCCCC1` it is -3.4%.
With `C#CC(O)C(CC)CCCC` (stereo not given) the figure was 11.8%.
With `CC(C)=CC(=O)O`, the “activity change” value was -2.88%.
For `Cn1ccc2cc3c(cc21)CCN3C(=O)Nc1cccnc1`, the activity change was -2.97% [at 15.8 µM, active compounds read high].
With `CCCOCC(C)OCC(C)O` (stereo not given), the “activity change” value was 6.17%.
As to `C(=C(c1ccccc1)c1ccccc1)c1ccccc1`, the “activity change” value is 13.5%.
The figure for `OCCN1C[C@H](O)[C@@H](O)[C@H](O)[C@H]1CO` is -6.01% [at 35.3 µM, active compounds read high]; for `CCCCCCC(CCCCCCCCCCC(=O)OCC(COC(C)=O)OC(C)=O)OC(C)=O` (stereo not given) it is -17.9% [at 35.3 µM, active compounds read high]; for `COc1cccc(OC)c1` it is -2.25%.
Take `C=C(C)[C@H]1CC=C(C)CC1`: the “activity change” value is -14.6%.
Turning to `CCCCCCCCCCCCCCCCCC(=O)OCCCCCCCCCCCCCC(C)C`, the “activity change” value was -3.8%.
Turning to `Nc1cc(C(Cl)=C(Cl)Cl)c(S(N)(=O)=O)cc1S(N)(=O)=O`, the “activity change” value was 0.695% [at 35.3 µM, active compounds read high].
Turning to `COCCOC(=O)CC#N`, the “activity change” value was 2.8%.
With `COc1ccc(NC(C)=O)cc1`, the “activity change” value is 4.09%.
For the compound `COc1cccc(Br)c1`, the “activity change” value is 15.7%.
With `Nc1nc(F)nc2c1ncn2[C@@H]1O[C@H](CO)[C@@H](O)[C@@H]1O`, the “activity change” value is -1.26% [at 35.3 µM, active compounds read high].
Regarding `Cc1ccccc1C(=O)O`, the “activity change” value is 9.38%.
In the case of `CCN1CCCC(OC(=O)C(c2ccccc2)c2ccccc2)C1` (stereo not given), the “activity change” value was -24.9% [at 35.3 µM, active compounds read high].
In the case of `O=C(O)/C=C/c1ccc(/C=C/C(=O)O)cc1`, the “activity change” value is 4.34% [at 35.3 µM, active compounds read high].
With `CC(=O)N[C@@H](CCC(N)=O)C(=O)O`, the “activity change” value is -11.9% [at 35.3 µM, active compounds read high].
As to `CCCCc1ccc2cccc(S(=O)(=O)O)c2c1`, the “activity change” value was -12.3%.
For `CCCCc1ccc(N)cc1`, the “activity change” value was 12.2%.
Turning to `CC(=O)O[C@H](CC(=O)[O-])C[N+](C)(C)C`, the “activity change” value is -7.64%.
With `CCCC=O`, the “activity change” value is -14.4%.
With `CCCC(=O)O[C@]1(C(=O)CCl)[C@@H](C)C[C@H]2[C@@H]3CCC4=CC(=O)C=C[C@]4(C)[C@@]3(F)C(=O)C[C@@]21C`, the “activity change” value was -7.18% [at 35.3 µM, active compounds read high].
For `COC(=O)[C@H]1[C@H]2C[C@@H]3c4[nH]c5cc(OC)ccc5c4CCN3C[C@H]2C[C@@H](OC(=O)COc2ccc(OC)cc2)[C@@H]1OC`, the “activity change” value is 14.3% [at 35.3 µM, active compounds read high].
For `Cc1ncc(CSSCc2cnc(C)c(O)c2CO)c(CO)c1O`, the “activity change” value is 9.28% [at 35.3 µM, active compounds read high].
With `CCn1c(=O)c2c(nc(/C=C/c3ccc(OC)c(OC)c3)n2C)n(CC)c1=O` the figure was -4.45% [at 35.3 µM, active compounds read high]; with `c1ccc(SCCSc2ccccc2)cc1`, -0.509%.
As to `N#CCN(CC#N)CCN(CC#N)CC#N`, the “activity change” value is -1.2%.

These data come from PubChem BioAssay (Tox21).
